According to PubChem BioAssay (Tox21):
Values joined by “and” are separate entries in the source; they are usually repeats but may differ in a detail not shown here. Identical values can stand only once. Records with an inconclusive call do not appear. Entries that show only a call come without a potency. Active and inactive are the calls of the source. Calls come from the whole dose curve; as a rule, active = well fitted activation curve with a large enough effect in the repeat runs; inconclusive = weak or mixed curves; inactive = flat fitted curve, though single readings scatter.

assay: A CellTox Green Cytotoxicity Assay to monitor cytotoxicity in HEK293 cells - 40 hour (AID 1224871); conditions: CellTox Green fluorescence; series mostly up to 76.8 µM; note: nearly all actives have a fitted effect of over 45% in size
Source text: National Center for Advancing Translational Sciences [NCATS]
NIH Chemical Genomics Center [NCGC]
U.S. Environmental Protection Agency [EPA]
National Institutes of Environmental Health Sciences [NIEHS]
National Toxicology Program [NTP]
Cell-based models are critical for drug discovery. Determining the natural cytotoxic effects resulting from test compounds is an essential research activity. A CellTox Green Cytotoxicity Assay to monitor cytotoxicity in real time of continues cell culture during 40 hours of the compound treatment was used to screen Tox21 10K library compounds in Hek293 cells. CellTox Green Cytotoxicity Assay is a nonlytic, homogeneous, biofluorescent method to measure cytotoxicity in cell culture after experimental manipulation. The assay system uses a proprietary asymmetric cyanine dye that is excluded from viable cells but preferentially stains the dead cell's DNA. […] Viable cells produce no appreciable increases in fluorescence. Therefore, the fluorescence signal produced by the binding interaction with dead cell DNA is proportional to cytotoxicity.
The mixture of Hek293 cell suspension and reagents were dispensed at 600cells/6 ul/well in 1536-well tissue culture treated black solid bottom plates using a Multidrop dispenser. After the assay plates were incubated at a 37 C/5% CO2 incubator for 5 hours, 23 nL of compounds dissolved in DMSO, positive and negative controls was transferred to the assay plate by a pintool work station. The plates were incubated at 37 C for 40 hours. The fluorescence intensity were measured at 0h, 8h, 16h, 24h, 32h and 40h time points using ViewLux plate reader during compound treatment.
Potency is the fitted concentration of half-maximal effect.

| Structure (SMILES) | Potency |
| --- | --- |
| CCC(C)Nc1c([N+](=O)[O-])cc(C(C)(C)C)cc1[N+](=O)[O-] (stereo not given) | inactive |
| N#Cc1c[nH]cc1-c1cccc2c1OC(F)(F)O2 | inactive |
| Oc1cccc(Cl)c1Cl | inactive |
| COC(=O)c1ccccc1S(=O)(=O)NC(=O)Nc1nc(C)nc(OC)n1 | inactive |
| CC(Cc1ccc(OCC(=O)O)cc1)NCC(O)c1csc(C(F)(F)F)n1 (stereo not given) | inactive |
| C=CCBr | inactive |
| CC(=O)[O-].CC(=O)[O-].CC(=O)[O-].[Cr+3] | inactive |
| COP(=S)(OC)Oc1ccc([N+](=O)[O-])c(C)c1 | inactive |
| Cc1cccc(Cc2cnc[nH]2)c1C | inactive |
| CN/C(=N\[N+](=O)[O-])NCc1cnc(Cl)s1 | inactive |
| CC(C)c1c(CN(C)C(C)Cc2ccccc2)n(C)n(-c2ccccc2)c1=O (stereo not given) | inactive |
| Nc1nc(N)nc(Cl)n1 | inactive |
| [O-][Cl+3]([O-])([O-])O | inactive |
| CCN(CC)CCN1C(=O)CN=C(c2ccccc2F)c2cc(Cl)ccc21 | inactive |
| CCOP(=S)(OCC)Oc1cc(C)nc(N(CC)CC)n1 | inactive |
| O=[N+]([O-])c1ccc(CCl)cc1 | inactive |
| CCOP(=O)(OCC)Oc1nc(Cl)c(Cl)cc1Cl | inactive |
| CC1(C)[C@H](/C=C2\CCSC2=O)[C@@H]1C(=O)OCc1coc(Cc2ccccc2)c1 | inactive |
| CCCCC(CC)COC(=O)c1ccccc1C(=O)OCC(CC)CCCC (stereo not given) | inactive |
| CCN(CC)C(=S)S | 17.5 µM (active) and 4.34 µM (active) and 9.77 µM (active) |

| Structure (SMILES) | Potency |
| --- | --- |
| CCNS(=O)(=O)C(F)(F)C(F)(F)C(F)(F)C(F)(F)C(F)(F)C(F)(F)C(F)(F)C(F)(F)F | inactive |
| Cc1c([N+](=O)[O-])c(C)c([N+](=O)[O-])c(C(C)(C)C)c1[N+](=O)[O-] | inactive |
| ClC1=C(Cl)[C@]2(Cl)[C@H]3[C@H]([C@@H]4C=C[C@H]3C4)[C@@]1(Cl)C2(Cl)Cl | 54.9 µM (active) and 49 µM (active) |
| CC(Cc1ccc2c(c1)OCO2)NO (stereo not given) | inactive |
| CCCCON=O | inactive |
| COc1ccc2c3c1O[C@H]1[C@H](O)CC[C@H]4[C@@H](C2)N(C)CC[C@@]341 | inactive |
| c1ccc(N=NNc2ccccc2)cc1 | 45.2 µM (active) and 43.6 µM (active) |
| CNC(=O)CSP(=O)(OC)OC | inactive |
| CCOC(=O)CCN(SN(C)C(=O)Oc1cccc2c1OC(C)(C)C2)C(C)C | inactive |
| CCC(C)Br (stereo not given) | inactive |
| CCOP(=O)(Sc1ccccc1)Sc1ccccc1 | inactive |
| CCC(C)c1cccc(C(C)CC)c1O (stereo not given) | 27.5 µM (active) |
| N#Cc1sc2c(=O)c3ccccc3c(=O)c=2sc1C#N | 15.5 µM (active) |
| COCCC#N | inactive |
| CCCCn1cc[n+](C)c1 (tested in a mixture with another compound) | inactive |
| CSC(C)(C)/C=N/O | inactive |
| CCC1(CC)C(=O)N=C(O)NC1=O | inactive |
| O=S1OCC2C(CO1)C1(Cl)C(Cl)=C(Cl)C2(Cl)C1(Cl)Cl (stereo not given) | 49 µM (active) and 54.9 µM (active) |
| CC1(C)C(C=C(Cl)Cl)C1C(=O)OC(C#N)c1ccc(F)c(Oc2ccccc2)c1 (stereo not given) | inactive |
| CNN | inactive |
